95 compounds from PubChem BioAssay AID1628 (Sanford-Burnham Center for Chemical Genomics, 2009) can be followed below.

The campaign covered roughly 190,000 compounds. About 930 (0.49%) were called active. The list shows a part of the results. Measured potencies and affinities stand elsewhere. Values without a mark were called inactive.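 The calls were made as follows: active = z-score of insulin promoter reporter brightness in nuclei below -3 at 5 µM, with at least 500 cells counted; inconclusive = wells with under 500 cells, flagged as toxic or sparse; inactive = the rest.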

The assay in a line: decrease of insulin promoter-GFP reporter – imaging, high-content screening, mouse beta cells (AID 1628). The conditions noted are these: MIN6 insulin promoter GFP reporter, at 5 µM, stronger effect = lower value.
`CN1CCN(C(=O)/C(=C\c2cccs2)NC(=O)c2cccs2)CC1`: the z-score is 6.06. Next, `C=CCN1C(=O)C(O)(CC(=O)c2ccc(OC)cc2OC)c2cc(Br)ccc21` (stereo not given): -4.05 (active). The figure for `Cc1ccc(NC2=NCC(=O)N2C2CCCC2)c(C)c1` is 0.57; for `CC1=CN2C(=N)/C(=C/c3ccc([N+](=O)[O-])o3)C(=O)N=C2S1` it is 8.52.

For `Clc1ccc2oc(-c3cccnc3NCc3ccccc3)nc2c1`, the z-score was -3.89 (active). Next, `CN(C)S(=O)(=O)c1ccc(N2CCN(S(=O)(=O)c3ccc(F)cc3)CC2)c(Cl)c1`: -3.39 (active). Next, `COCCNC(=O)c1ccc2ccccc2n1`: 1.76; `COc1ccc(C(=O)Nc2ccc3nc(C)sc3c2)cc1OC`: 1.51. The figure for `CC(C)(C)NC(=O)NC(=O)CN1CCCc2ccccc21` is 2.02; for `CC(CNC(=O)c1cncc(O)c1)NC(=O)c1cncc(O)c1` (stereo not given) it is 3.21.

In the case of `Cc1ccccc1-n1c(=O)c2ccccc2n(CC(=O)NCc2ccco2)c1=O`, the z-score is 3.06. The figure for `COc1ccc(-c2nn(-c3ccccc3)cc2/C=C(\C#N)S(=O)(=O)c2ccccc2)cc1OC` is -4.08 (active); for `COc1cccc(NC(=O)Cn2c(-c3cncs3)nc3ccccc32)c1` it is 5.27. For the compound `CC(C)N1CC=C2C(C#N)=C(N)C(C#N)(C#N)C(c3ccccc3)C2C1` (stereo not given), the z-score is 5.63. The figure for `CCn1nnc2sc3c(c2c1=O)CCC(C)C3` (stereo not given) is 3.59. The figure for `CCCOc1ccc2ccccc2c1/C=N/n1c(C)nnc1-n1nc(C)cc1C` is -4.98 (active); for `O=C1c2ccccc2-n2c1nc1ccccc1c2=O` it is -2.2; for `COc1cccc(OCCOc2cccc(/C=N/n3cnnc3)c2)c1` it is -5.3 (active). Next, `C/C=C/c1ccc(OCCCN2C(=O)NC(C)(C)C2=O)c(OC)c1`: -0.86; `N#C/C(=C\c1ccc(N2CCOCC2)o1)c1nc2ccccc2[nH]1`: 8.22; `CCc1ccc(N2CC(O)(c3cccs3)[N+]3=C2SCCC3)cc1` (stereo not given): -3.76 (active).

Regarding `N#CCCn1cc(C(CC(=O)c2ccc(Br)cc2)C(=O)O)c2ccccc21` (stereo not given), the z-score was -4.89 (active).

Take `CCCn1c(SCC(=O)NC2CCCCC2)nnc1-c1ccncc1`: the z-score is 3.06. Turning to `O=C(NCc1ccc(F)cc1)C1CCCN(S(=O)(=O)c2cccnc2)C1` (stereo not given), the z-score is 3.46. On to `COCCCNC(=O)c1c(N)n(/N=C/c2cccnc2)c2nc3ccccc3nc12`, for which the z-score was -3.07 (active).

As for `Cc1ccc(Cn2nnc3c(=O)n(CC(=O)NCc4ccco4)cnc32)cc1`, the z-score is 1.28. As for `Cc1cccc(NC(=O)CCNS(=O)(=O)c2cccc3nonc23)c1`, the z-score was 0.73. For the compound `O=C(COc1ccc(S(=O)(=O)NCc2ccccc2)cc1Cl)N1CCOCC1`, the z-score is -4.71 (active). As for `OC(CNCC1CCCO1)COc1ccc(OCC(O)CNCC2CCCO2)cc1` (stereo not given), the z-score was 1.04. As to `O=c1[nH]c2ccccc2nc1/C=C/c1ccc(F)cc1`, the z-score was 5.99. Next, `COc1cccc(N2CCN(c3ncnc4c3[nH]c3ccc(F)cc34)CC2C)c1` (stereo not given): -3.69 (active); `CN(C)C(=O)CSc1nnc(-c2cnccn2)n1C`: 0.77. Next, `CCCn1nc2cc(C(=O)NCc3ccccc3)ccc2c1OCC`: 4.73. Next, `O=C(CC12CC3CC(CC(C3)C1)C2)NCC(=O)N1CCc2ccccc2C1`: 3.34; `Cc1nccn1CCc1n[nH]c(=S)n1Cc1ccccc1`: -4.01 (active); `O=C1S/C(=C/c2ccc(N3CCOCC3)o2)C(=O)N1Cc1ccc(F)cc1`: 11.4. Take `C(=C/c1nccc2c1[nH]c1ccccc12)/c1ccc2c(c1)OCO2`: the z-score was 10.6. Turning to `CC12CCC(C/C1=N/O)C2(C)C` (stereo not given), the z-score was 0.65.

Consider `CN1CCN(C(=O)/C(=C\c2cccs2)NC(=O)c2ccco2)CC1`, for which the z-score was -6.33 (active). Turning to `O=[N+]([O-])c1cc(S(=O)(=O)/N=C(/c2ccccc2)N2CCOCC2)ccc1Cl`, the z-score is 1.77.

On to `CC(C)(C)C1CCc2c(sc(N)c2C(N)=O)C1` (stereo not given), for which the z-score is -5.29 (active). Next, `NC1=NC[C@@H](Cc2ccc(O)cc2)N1CCCCC1CCCCC1`: -1.05. The figure for `COc1ccc(N(C(=O)Cc2cccs2)C2C=CS(=O)(=O)C2)cc1` (stereo not given) is 3.14; for `CCC(C)NS(=O)(=O)c1ccc(NC(=O)Cc2ccc(OC)cc2)cc1` (stereo not given) it is -3.19 (active); for `O=c1cc(-c2ccc(O)cc2)oc2ccccc12` it is -0.5.

Consider `CCOC(=O)C1=C(C)OC(N)=C(C#N)C1c1cc(SCC)oc1C` (stereo not given), for which the z-score was 0.96. `COc1nc(OC)nc(N2CCC(C(=O)NCc3cccs3)CC2)n1`: the z-score is 3.48. The figure for `Cc1noc(C)c1CSCC(=O)N1CCN(c2ccc(F)cc2)CC1` is -3.68 (active). The figure for `CCN1CCc2c(sc(NC(=S)NC(=O)c3ccc(Cl)cc3)c2C(N)=O)C1` is 3.92; for `CCOc1ccc(C2C(C#N)=C(N)SC(N)=C2C#N)c(OCC)c1` it is -3.06 (active); for `COc1ccc2cc(/C(C)=N/NC(=S)Nc3cc(S(=O)(=O)N4CCOCC4)ccc3N3CCOCC3)ccc2c1` it is -3.25 (active). As for `CC(C)N1CCc2c(sc(NC(=O)c3ccc(S(=O)(=O)N4CCc5ccccc54)cc3)c2C(N)=O)C1`, the z-score is 4.91.

Consider `CCOC(=O)c1nn(-c2ccc(Cl)cc2Cl)c(=N)c(C#N)c1C`, for which the z-score is 10.8. The figure for `O=C(O)CCC(=O)N1CC=C(c2ccccc2)CC1` is -3.14 (active); for `O=C(CSc1ccc(-c2ccccc2)nn1)NCC1CCCO1` (stereo not given) it is 3.02; for `Cc1ccc(C(=O)NCCn2c(N)c(C#N)c3nc4ccccc4nc32)cc1` it is 4.08.

As for `Cc1c(-c2cc(C(=O)O)on2)cnn1C`, the z-score was 1.94. In the case of `Cn1ccnc1Sc1nc(Nc2cccc(Cl)c2)nc(N2CCOCC2)n1`, the z-score is -0.82. For the compound `CCCc1n[nH]c2c1C(=O)C(C(=O)OC)C(C)(C)C2` (stereo not given), the z-score was 3.65. With `O=[N+]([O-])c1ccc(/C=C/C2=NN(c3ccccc3)C(c3ccco3)C2)o1` (stereo not given), the z-score was 12.4. On to `COC(=O)[C@H]1[C@H](C(=O)OC)[C@@H](C(=O)OC)N(c2ccc(OC)cc2)[C@@H]1C(=O)OC`, for which the z-score is -4.45 (active). Turning to `COc1cccc(/C=N/NC(=O)CCn2cnc3ccccc32)c1`, the z-score is 3.74. Next, `N=c1c2c(n(Cc3ccc([N+](=O)[O-])cc3)c3c1CCC3)CCCC2`: -3.48 (active); `CCCCCCc1cc2cc(-c3nnc(-c4ccccc4OC)o3)c(=O)oc2cc1O`: 8.91. Consider `COC(=O)Cc1c(C)nc2nc(NCc3ccccc3OC)[nH]n2c1=O`, for which the z-score was 4.27.

Turning to `O=C(C1=C(O)C(=O)N(c2nccs2)C1c1ccccc1)c1cc2ccccc2o1` (stereo not given), the z-score was 13.5.

As for `CC(=O)c1cc(NC(=O)c2ccc(Cl)cc2)c(=O)oc1/C=C/N(C)C`, the z-score is 3.13.

As to `COc1cccc(-c2nn(C)c3sc(C(=O)N4CCN(c5ccccn5)CC4)cc23)c1`, the z-score was -10.4 (active).

In the case of `COc1ccc(C2C3=C(CCCC3=O)Nc3ccc4ncccc4c32)cc1OC` (stereo not given), the z-score is 2.27.

Consider `COc1ccc(-c2csc(NC(=O)c3ccccc3NS(=O)(=O)c3ccc(F)c(F)c3)n2)cc1`, for which the z-score is -4.95 (active). On to `COc1ccc(CCn2c(C3CCCCC3)nc3c(c(=O)c4ccccc4n3C)c2=O)cc1`, for which the z-score is -3.39 (active). Turning to `COc1c2c(nc3ccccc13)OC(C(C)(O)COC(C)=O)C2` (stereo not given), the z-score is 3.26.

In the case of `CCCNC(=O)Cc1cc(=O)[nH]c(=O)[nH]1`, the z-score is -3.04 (active). Take `Cc1cc2ccccn2c1C(=O)c1ccncc1`: the z-score is -8.28 (active). Next, `Cn1ncc2c1ncn1nc(CCc3ccccc3)nc21`: 3.58; `COc1ccc(OCCC(=O)NC2CCCCC2)cc1`: -3.45 (active). For `Cc1nn(-c2ccccc2)c(C)c1/C=N/NC(=O)CSc1nnc(SCc2ccccc2Cl)s1`, the z-score was -3.39 (active). In the case of `Nc1ccc(C(=O)N/N=C/c2sc(N3CCOCC3)nc2-c2ccccc2)cc1`, the z-score was -4.08 (active).

With `CC1CCCN(c2nc3c(c(=O)n(C)c(=O)n3C)n2CCSc2nc3ccccc3s2)C1` (stereo not given), the z-score was 3.19. Consider `CC(C)C(C)(C#N)NC(=O)CSc1nnc(C(F)(F)F)n1C` (stereo not given), for which the z-score is 3.02. Turning to `COc1ccc2c(c1)sc1nc(-c3ccccc3)cn12`, the z-score is -7.22 (active). Next, `N#Cc1ccc(-c2ccc(Cl)cc2)nc1SCC(=O)c1cccc(Cl)c1`: 6.91; `C=CCn1c(-c2csc(-c3ccc(OC)c(OC)c3)n2)n[nH]c1=S`: -3.05 (active). Next, `CCOC(=O)N1CCN(/C=C(\C#N)c2nc3ccccc3s2)CC1`: 3.47; `CCN(CC)c1ccc(/C=C(\C#N)c2nc(-c3cccs3)c(NC(C)=O)s2)cc1`: 16.9. For `O=C1/C(=C/c2c[nH]c3ccccc23)CCC/C1=C\c1c[nH]c2ccccc12`, the z-score is 4.59. The figure for `C=CCn1c(/N=C/c2ccc3c(c2)OCO3)nc2ccccc21` is 0.8; for `CCOC(=O)c1ccc2[nH]c3ccccc3c2c1` it is -0.27; for `CCN(C(=S)NCCOC)c1cccc2ccccc12` it is -3.13 (active).

Take `CCN(CC)CCN1C(=O)c2oc3ccccc3c(=O)c2C1c1ccccc1` (stereo not given): the z-score was 3.66. Next, `Cc1ccc(/C(N)=N/OC(=O)c2ccc(F)cc2)cc1`: -4.16 (active); `O=C(Nc1nnc(-c2ccccc2)o1)Nc1ccccc1Cl`: 3.77. Next, `COc1cc(N2CCCC2)c(OC)cc1/C=C(/C#N)c1cccc(F)c1`: 3.95; `CCN1CCN(C2=CC3=CC(=C(C#N)C#N)CCC3CC2)CC1` (stereo not given): 16.6; `Cc1ccc(-c2cc(-c3ccco3)c3c(N)c(C(=O)NN)oc3n2)cc1`: 3.03.
